18 molecules from PubChem BioAssay can be followed below.

Unmarked numbers belong to inactive results. For part of these data: Entries with a potency or affinity are not part of this list. The source made the active and inactive calls. Unless noted, the rule behind the calls is not given here.

The nature of experiment [1]: antimalarial activity against Dd2 strain (AID 2302;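 active = growth inhibition above 50% at the single 2 µM test dose, taken to imply half-maximal potency below 2 µM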;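 note: 0% = DMSO untreated growth and 100% = chloroquine plus artemisinin killed control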). The conditions noted are these: P. falciparum Dd2 in RBCs, LDH growth readout, 72 h; at 2 µM; hits give high values.
Experiment [2] is described as follows: human hepatoma cell viability loss – ATP luminescence, cytotoxicity control for P. falciparum antimalarial project, primary screen (AID 2303;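 active = inhibition above 50%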;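 note: 0% = DMSO wells and 100% = digitonin-killed cells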). The settings on record: HepG2 viability, 24-48 h, at 10 µM, hits give high values.
Experiment [3] addresses L-lactate dehydrogenase (Plasmodium falciparum (isolate CDC / Honduras)) (UniProt Q27743). Nature of the experiment: PfLDH activity inhibition – cell lysate, 3D7 strain, counter-screen for P. falciparum growth inhibition project (AID 2304).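 Note: 0% = vehicle and 100% = reference inhibitor.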 The conditions noted are these: P. falciparum 3D7 crude extract, LDH APAD/NBT absorbance; at 2 µM; hits give high values. (The purpose of a counterscreen is to sort out artefacts and off-target activity.)

A short description of experiment [4]: inhibition of 3D7 malaria parasite growth – strain 3D7 (AID 2306).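 Note: 0% = DMSO wells and 100% = chloroquine plus artemisinin control wells.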 The settings on record: P. falciparum 3D7 erythrocytic growth, LDH absorbance, 72 h; at 2 µM; hits give high values.
Experiment [5] deals with Calcium-dependent protein kinase 1 (Plasmodium falciparum (isolate 3D7)) (UniProt P62344). Nature of the experiment: PfCDPK1 kinase inhibitors, biochemical, TCAMS library (AID 1159585; cut-off not given, nearly all actives have IC50 up to about 0.98 µM;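 note: inhibitors leave more ATP so luminescence rises with inhibition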). The settings on record: recombinant PfCDPK1, Kinase-Glo ATP depletion luminescence. In general terms: In Kinase-Glo more light means more ATP remaining.
Calcium-dependent protein kinase 1 (Plasmodium falciparum (isolate 3D7)), sequence (P62344 whole entry, looked up): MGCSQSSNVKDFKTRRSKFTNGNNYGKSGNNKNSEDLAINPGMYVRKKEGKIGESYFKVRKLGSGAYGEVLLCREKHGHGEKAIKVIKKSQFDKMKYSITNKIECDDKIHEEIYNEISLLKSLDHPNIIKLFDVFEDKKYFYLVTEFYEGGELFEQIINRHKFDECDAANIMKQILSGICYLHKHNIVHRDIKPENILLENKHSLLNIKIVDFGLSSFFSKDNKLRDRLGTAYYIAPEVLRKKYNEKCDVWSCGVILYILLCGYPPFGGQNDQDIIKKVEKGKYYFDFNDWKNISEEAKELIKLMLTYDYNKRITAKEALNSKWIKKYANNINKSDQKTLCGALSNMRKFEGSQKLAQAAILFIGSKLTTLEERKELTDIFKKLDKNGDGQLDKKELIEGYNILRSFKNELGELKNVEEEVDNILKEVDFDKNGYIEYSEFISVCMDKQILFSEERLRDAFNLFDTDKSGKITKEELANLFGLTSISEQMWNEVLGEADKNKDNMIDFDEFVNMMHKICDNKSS
The target of experiment [6] is Plasmodium falciparum protein kinase 6 (PK6, PF3D7_1337100) (UniProt Q8IDW1). Nature of the experiment: PfPK6 kinase inhibitors, biochemical, TCAMS library (AID 1159586). The conditions noted are these: recombinant PfPK6, Kinase-Glo ATP depletion luminescence.
Plasmodium falciparum protein kinase 6 (PK6, PF3D7_1337100), sequence (Q8IDW1 1-305): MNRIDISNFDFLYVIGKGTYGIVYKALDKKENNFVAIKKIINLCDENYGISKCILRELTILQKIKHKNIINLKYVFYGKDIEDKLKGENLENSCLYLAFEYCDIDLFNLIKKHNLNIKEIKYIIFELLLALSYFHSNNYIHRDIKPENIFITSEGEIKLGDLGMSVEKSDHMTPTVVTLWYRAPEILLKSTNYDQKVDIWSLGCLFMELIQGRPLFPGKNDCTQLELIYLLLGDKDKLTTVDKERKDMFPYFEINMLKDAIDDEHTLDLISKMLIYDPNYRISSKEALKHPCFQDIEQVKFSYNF
In experiment [7] the target is Protein kinase 7 (PK7), Plasmodium falciparum 3D7 (PF3D7_0213400) (UniProt Q7YTF7). Nature of the experiment: inhibition of Plasmodium PK7 catalytic activity – biochemical, TCAMS antimalarial set, Kinase-Glo luminescence (AID 1159587). The conditions noted are these: recombinant PfPK7, Kinase-Glo ATP depletion luminescence.
Protein kinase 7 (PK7), Plasmodium falciparum 3D7 (PF3D7_0213400), sequence (Q7YTF7 1-343): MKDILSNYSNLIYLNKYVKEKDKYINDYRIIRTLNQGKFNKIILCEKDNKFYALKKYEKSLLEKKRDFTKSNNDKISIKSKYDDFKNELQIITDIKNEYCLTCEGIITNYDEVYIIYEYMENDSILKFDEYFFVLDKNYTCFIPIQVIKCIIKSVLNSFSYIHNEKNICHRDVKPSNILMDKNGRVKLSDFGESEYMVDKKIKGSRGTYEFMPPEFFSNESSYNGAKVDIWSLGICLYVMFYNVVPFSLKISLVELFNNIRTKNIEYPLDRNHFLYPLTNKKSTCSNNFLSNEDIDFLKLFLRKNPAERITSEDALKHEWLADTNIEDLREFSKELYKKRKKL
The target in experiment [8] is Calcium-dependent protein kinase 4 (Plasmodium falciparum (isolate 3D7)) (UniProt Q8IBS5). Nature of the experiment: PfCDPK4 kinase inhibitors, biochemical, TCAMS library (AID 1159588; cut-off not given, nearly all actives have IC50 up to about 0.91 µM). The settings on record: recombinant PfCDPK4, Kinase-Glo ATP depletion luminescence.
Calcium-dependent protein kinase 4 (Plasmodium falciparum (isolate 3D7)), sequence (Q8IBS5 whole entry, looked up): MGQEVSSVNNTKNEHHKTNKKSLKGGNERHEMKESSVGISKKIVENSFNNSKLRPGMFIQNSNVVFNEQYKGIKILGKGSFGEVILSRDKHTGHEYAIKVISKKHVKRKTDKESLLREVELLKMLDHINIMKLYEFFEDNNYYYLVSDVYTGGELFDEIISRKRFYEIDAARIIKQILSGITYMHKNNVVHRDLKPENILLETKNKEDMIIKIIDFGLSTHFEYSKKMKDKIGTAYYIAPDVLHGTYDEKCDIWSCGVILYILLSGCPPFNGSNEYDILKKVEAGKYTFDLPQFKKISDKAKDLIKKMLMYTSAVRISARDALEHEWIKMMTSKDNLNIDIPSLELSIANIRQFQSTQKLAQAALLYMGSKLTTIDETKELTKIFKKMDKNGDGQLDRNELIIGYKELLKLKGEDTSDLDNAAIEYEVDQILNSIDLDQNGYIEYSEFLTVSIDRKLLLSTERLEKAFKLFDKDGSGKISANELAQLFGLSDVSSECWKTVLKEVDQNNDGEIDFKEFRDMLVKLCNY

L-lactate dehydrogenase (Plasmodium falciparum (isolate CDC / Honduras)), sequence (Q27743 whole entry, looked up): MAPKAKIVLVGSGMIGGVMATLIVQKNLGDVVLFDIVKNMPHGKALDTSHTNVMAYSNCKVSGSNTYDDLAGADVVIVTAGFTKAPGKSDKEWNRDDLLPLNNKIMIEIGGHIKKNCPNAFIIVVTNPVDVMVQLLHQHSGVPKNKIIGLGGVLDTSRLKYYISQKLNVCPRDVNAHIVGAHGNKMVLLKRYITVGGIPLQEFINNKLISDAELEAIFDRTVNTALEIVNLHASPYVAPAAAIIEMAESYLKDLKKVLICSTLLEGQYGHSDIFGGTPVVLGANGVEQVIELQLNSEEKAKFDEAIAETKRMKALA

With `CCN(CC)CCN(Cc1ccc(-c2ccc(C(F)(F)F)cc2)cc1)C(=O)Cn1c(CCc2cccc(F)c2F)nc(=O)c2cc(F)ccc21`, the growth inhibition in experiment [1] was 45%; in experiment [4], 98% (active). For the same molecule, the inhibition – broadly, the change of the read-out against control, counted positive when it falls – in experiment [2] was 15%; in experiment [3], 0%. In addition, the result in experiment [5], in experiment [6], in experiment [7] and in experiment [8] was inactive.
Turning to `Cc1cc2c(cc1C(F)(F)F)N(C(=O)Nc1ccc(C(=O)NC3CCN(Cc4ccccc4)C3)cc1)CC2` (centres undefined), the growth inhibition in experiment [1] is 48%; in experiment [4], 100% (active). Further, the inhibition in experiment [2] is 19%; in experiment [3], -6%. The outcome in experiment [5], in experiment [6], in experiment [7] and in experiment [8] was inactive.
Turning to `CN(CCC(O)c1ccc(Cl)c(Cl)c1)C[C@H]1C[C@@H]1C(=O)c1ccccc1` (some centres undefined), the growth inhibition was 96% (active) in experiment [1] and 98% (active) in experiment [4]. Further, the inhibition was 11% in experiment [2] and -3% in experiment [3]. The result in experiment [5], in experiment [6], in experiment [7] and in experiment [8] was inactive.
As to `Cc1nc(-c2cccc(NCc3ccccc3)c2)[nH]c1C`, the growth inhibition in experiment [1] is 48%; in experiment [4], 101% (active). The inhibition was 16% in experiment [2] and 1% in experiment [3]. Besides, the outcome in experiment [5], in experiment [6], in experiment [7] and in experiment [8] was inactive.
On to `Cc1cc(NN=Cc2ccccc2Cl)c2ccccc2n1`, for which the growth inhibition in experiment [1] is 30%; in experiment [4], 102% (active). Further, the inhibition in experiment [2] was -3%; in experiment [3], 2%. Besides, the result in experiment [5], in experiment [6], in experiment [7] and in experiment [8] was inactive.
For `CC(Cc1ccc(OCCCCOc2ccccc2)cc1)NCCc1ccc(Oc2ccccc2)cc1` (centres undefined), the growth inhibition was 95% (active) in experiment [1] and 89% (active) in experiment [4]. The values for the inhibition in experiment [2] and in experiment [3] were 99% (active) and 5%, respectively. The result in experiment [5], in experiment [6], in experiment [7] and in experiment [8] was inactive.
With `O=C(Nc1cccc([N+](=O)[O-])c1)N(Cc1ccc(Cl)c(Cl)c1)C1CCNCC1`, the growth inhibition was -2% in experiment [1] and 99% (active) in experiment [4]. Besides, the inhibition in experiment [2] is 17%; in experiment [3] it was -2%. Besides, the outcome in experiment [5], in experiment [6], in experiment [7] and in experiment [8] was inactive.
With `Oc1ccc(CCNCCCCCCNCCc2ccc(-c3ccccc3)cc2)cc1O`, the growth inhibition is 8% in experiment [1] and 101% (active) in experiment [4]. The inhibition in experiment [2] was 72% (active); in experiment [3], 1%. For the same molecule, the result in experiment [5], in experiment [6], in experiment [7] and in experiment [8] was inactive.
Take `COc1cc2c(OC)cccc2cc1CNCCCCCCNCc1cc2cccc(OC)c2cc1OC`: the figures for the growth inhibition in experiment [1] and in experiment [4] were 7% and 95% (active), respectively. Besides, the inhibition was 59% (active) in experiment [2] and 1% in experiment [3]. The result in experiment [5], in experiment [6], in experiment [7] and in experiment [8] was inactive.
For `O=C(Nc1ccc(O)c(-c2nc3ccccc3[nH]2)c1)c1ccc([N+](=O)[O-])cc1`, the growth inhibition is 45% in experiment [1] and 97% (active) in experiment [4]. In addition, the results for the inhibition in experiment [2] and in experiment [3] were -2% and -6%, respectively. In addition, the outcome in experiment [5], in experiment [6], in experiment [7] and in experiment [8] was inactive.
Turning to `Cn1cc(-c2ccccc2C(=O)O)c(=O)c2cc(Cl)ccc21`, the values for the growth inhibition in experiment [1] and in experiment [4] were -4% and 89% (active), respectively. The values for the inhibition in experiment [2] and in experiment [3] were 16% and -1%, respectively. Also, the result in experiment [5], in experiment [6], in experiment [7] and in experiment [8] was inactive.
For the molecule `COc1ccc2c(NN=Cc3ccc(F)cc3)ccnc2c1`, the growth inhibition in experiment [1] is 99% (active); in experiment [4] it was 100% (active). Moreover, the inhibition was 14% in experiment [2] and -4% in experiment [3]. Besides, the result in experiment [5], in experiment [6], in experiment [7] and in experiment [8] was inactive.
Regarding `CO/C(=C\C=C\c1cc2cc(Cl)c(Cl)cc2[nH]1)C(=O)NC1C[C@@H](C)N(C)[C@@H](C)C1` (some centres undefined), the figures for the growth inhibition in experiment [1] and in experiment [4] were 57% (active) and 97% (active), respectively. Further, the inhibition was 64% (active) in experiment [2] and 1% in experiment [3]. Besides, the outcome in experiment [5], in experiment [6], in experiment [7] and in experiment [8] was inactive.
On to `CCNc1cc(C)nc(Nc2ccc(NC(=O)C3CCCC3)cc2)n1`, for which the results for the growth inhibition in experiment [1] and in experiment [4] were 69% (active) and 99% (active), respectively. Further, the inhibition is 13% in experiment [2] and 0% in experiment [3]. Moreover, the result in experiment [5], in experiment [6], in experiment [7] and in experiment [8] was inactive.
With `CCCCOc1ccc(N2C(N)=NC(N)=NC2(C)C)cc1`, the figures for the growth inhibition in experiment [1] and in experiment [4] were 3% and 97% (active), respectively. Also, the inhibition in experiment [2] is 16%; in experiment [3], 6%. In addition, the result in experiment [5], in experiment [6], in experiment [7] and in experiment [8] was inactive.
As for `CCc1c(CCNCCCCCCNCCc2ccc3c(c2C)OCO3)ccc2c1OCO2`, the growth inhibition in experiment [1] was 7%; in experiment [4], 101% (active). The values for the inhibition in experiment [2] and in experiment [3] were 59% (active) and 7%, respectively. Besides, the outcome in experiment [5], in experiment [6], in experiment [7] and in experiment [8] was inactive.
For the molecule `CC(CN(C)C)C(=O)Nc1ccc(-c2csc(-c3nc4ccccc4[nH]3)c2)cc1` (centres undefined), the growth inhibition is 19% in experiment [1] and 84% (active) in experiment [4]. The inhibition is 28% in experiment [2] and -4% in experiment [3]. Further, the outcome in experiment [5], in experiment [6], in experiment [7] and in experiment [8] was inactive.
`CCc1c[nH]c2c(N(c3ccccc3)S(C)(=O)=O)cc(C(=O)N[C@@H](Cc3ccccc3)[C@H](O)CNCc3cccc(C(F)(F)F)c3)cc12`: the values for the growth inhibition in experiment [1] and in experiment [4] were 98% (active) and 93% (active), respectively. Further, the inhibition in experiment [2] is 20%; in experiment [3], 1%. Further, the result in experiment [5], in experiment [6], in experiment [7] and in experiment [8] was inactive.
